Source: PubChem
RecA intein inh: Mtb RecA intein splicing inhibitors, primary screen, biochemical, fluorescence, HTS; hit rate 0.75% among 290,000; inhibition, % (no concentration beside the values); cell-free RecA intein splicing; Protein RecA (Mycobacterium tuberculosis (strain ATCC 25618 / H37Rv)), P9WHJ3; in the data active means inhibition above about 30%
Target sequence (P9WHJ3 whole entry, looked up): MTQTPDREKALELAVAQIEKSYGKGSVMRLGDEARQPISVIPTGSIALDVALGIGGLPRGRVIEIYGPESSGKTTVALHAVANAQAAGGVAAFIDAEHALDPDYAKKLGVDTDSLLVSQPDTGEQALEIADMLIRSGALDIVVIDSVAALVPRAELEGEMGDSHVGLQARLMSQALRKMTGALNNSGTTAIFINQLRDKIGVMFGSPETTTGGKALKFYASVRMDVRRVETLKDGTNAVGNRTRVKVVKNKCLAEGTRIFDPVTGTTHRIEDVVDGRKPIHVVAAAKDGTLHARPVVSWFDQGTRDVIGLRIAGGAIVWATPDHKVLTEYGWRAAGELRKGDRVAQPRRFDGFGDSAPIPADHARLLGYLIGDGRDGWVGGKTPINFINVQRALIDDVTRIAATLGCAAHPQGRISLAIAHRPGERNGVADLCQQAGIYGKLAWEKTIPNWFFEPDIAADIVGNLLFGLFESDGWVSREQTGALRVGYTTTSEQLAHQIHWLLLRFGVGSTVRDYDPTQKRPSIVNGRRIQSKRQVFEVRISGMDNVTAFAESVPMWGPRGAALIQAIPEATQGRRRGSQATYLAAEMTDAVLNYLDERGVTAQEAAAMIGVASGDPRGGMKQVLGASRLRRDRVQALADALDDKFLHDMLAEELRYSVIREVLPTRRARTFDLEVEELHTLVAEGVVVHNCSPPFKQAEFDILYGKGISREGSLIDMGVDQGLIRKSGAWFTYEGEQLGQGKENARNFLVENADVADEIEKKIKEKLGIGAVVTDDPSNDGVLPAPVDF
CCHF vOTU inh: CCHFV vOTU protease inhibitors, primary screen, biochemical, Pep-AMC substrate, fluorescence | hit rate 0.55% among 370,000 | inhibition, % at 11.5 µM | Crimean-Congo hemorrhagic fever virus L polyprotein viral ovarian tumor (vOTU) protease …; in the data active means inhibition above about 30%
Mtb hypoxia inh: PubChem AID 1159583; hit rate 0.1% among 300,000; M. tuberculosis hypoxia-regulated fluorescent reporter, fluorescence; fluorescence inhibition, % (concentration not given with the values); in the data active means fluorescence inhibition mostly above about 23%, no sharp cut-off; inactive means mostly below about 17%
RN4220 kill: growth inhibition of S. aureus RN4220, primary screen, OD600. 16 h. inhibition, % (test concentration not listed). hit rate 0.33% among 330,000. AID 1259311, 2017; in the data active means inhibition above about 85%
ugtP null kill: growth inhibition of ugtP-null S. aureus, primary screen, RN4220 ugtP deletion, OD600; 16 h; hit rate 0.54% among 330,000; growth inhibition, % (concentration not given with the values); in the data active means growth inhibition above about 68%
BJeLR viability: MLPCN primary cell-based screen for lethality selective to Ras in HRASV12 cells; BJeLR (HRASV12) viability, CellTiter-Glo ATP luminescence, 48 h; inhibition, % (no concentration beside the values); hit rate 0.17% among 300,000; in the data active means inhibition above about 50%
Large screens that a line does not name were inactive. A selection: hits, their analogues and other compounds. The true share with any hit is near 1.6%.

CC1CN(C(C)CO)C(=O)c2cccc(NS(=O)(=O)c3ccccc3)c2OC1CN(C)CC1CC1 (configuration not stated)	none (no result: RecA intein inh, CCHF vOTU inh, BJeLR viability)
NC(=NOS(=O)(=O)c1ccccc1)c1ccncc1	none (no result: RecA intein inh, CCHF vOTU inh, BJeLR viability)
CC(=O)N1N=C(c2ccc(Cl)cc2)CC1c1ccc([N+](=O)[O-])cc1 (configuration not stated)	none
CC(C)CC(=O)NC(=S)Nc1ccc(S(=O)(=O)N2CCCC2)cc1	ugtP null kill 86.9
O=C(Nc1nccs1)C1CC=CC2CCN(Cc3ccccc3)C(=O)C21 (configuration not stated)	none (no result: RecA intein inh, CCHF vOTU inh, BJeLR viability)
Cc1[nH][nH]c(=O)c1[C@@H](c1ccccc1[N+](=O)[O-])C(C#N)C#N	RecA intein inh 62.0
C#CCOCCOCCOCCNc1nc(N2CCN(C(=O)CCCCCCCCCCNC(=O)C(CCSC)n3cc(CCO)nn3)CC2)nc(N2CCN(C(=O)CCCCCCCCCCNC(=O)C(CCSC)n3cc(CCO)nn3)CC2)n1 (configuration not stated)	none (no result: RecA intein inh, CCHF vOTU inh, BJeLR viability)
Nc1ccc(Oc2ccc([N+](=O)[O-])cc2[N+](=O)[O-])cc1	none
O=C(CSc1nc2ccccc2nc1N1CCOCC1)N1CCN(c2ccccc2)CC1	Mtb hypoxia inh 17.1
ClC(Cl)(Cl)c1nc2ccccc2n2nncc12	RecA intein inh 54.9 (no result: Mtb hypoxia inh, RN4220 kill, ugtP null kill)
CC(C)c1ccc2c(c1)C1(NN=C(c3ccccc3)S1)C(=O)N2 (configuration not stated)	RN4220 kill 94, ugtP null kill 98
CC1CN(C(C)CO)C(=O)c2cccc(NC(=O)C3CCCCC3)c2OC1CN(C)S(=O)(=O)c1cccs1 (configuration not stated)	none (no result: RecA intein inh, CCHF vOTU inh, BJeLR viability)
COc1ccc(N2C(=O)CC(S/C(N)=N/N=C(C)c3cccs3)C2=O)cc1 (configuration not stated)	none (no result: RecA intein inh, CCHF vOTU inh, BJeLR viability)
O=C1C(=O)c2c(C(=O)c3ccccc3)coc2-c2ccccc21	RN4220 kill 94, ugtP null kill 86
CC(=O)N(C)Cc1ccc(C(=O)CCl)cc1	RecA intein inh 37.0
CC(=O)Nc1ccc(NC(=O)CC(C)=NNC(=O)C(=O)N2CCCC2)cc1	none (no result: RecA intein inh, CCHF vOTU inh, BJeLR viability)
Oc1c(Br)cc(Br)cc1C=NNc1ccc(Cl)nn1	ugtP null kill 99.6 (no result: RecA intein inh, CCHF vOTU inh, BJeLR viability)
CCCCOc1ccc(Cc2cnc(N)nc2N)cc1	none (no result: RecA intein inh)
N#CC(=NNc1cccc(C(F)(F)F)c1)C(=O)c1ccsc1	RN4220 kill 100, ugtP null kill 97 (no result: RecA intein inh, CCHF vOTU inh, BJeLR viability)
O=C(Nc1ccc(S(=O)(=O)NC2=NCCCCC2)cc1)c1cccs1	Mtb hypoxia inh 30.1 (no result: RecA intein inh, BJeLR viability)
Cc1ccc(-c2ccc(C3C4C=CCC[C@@]4(C)C(=O)N3Cc3ccccc3)c(F)c2)cc1 (some centres not stated)	ugtP null kill 81.2 (no result: RecA intein inh, CCHF vOTU inh, BJeLR viability)
O=C(CCS(=O)(=O)c1ccc(Cl)cc1)NCCN1C(=O)S/C(=C\c2ccccc2F)C1=O	none
COc1ccc(C(=O)C(C#N)=NNc2cccc([N+](=O)[O-])c2)cc1	RN4220 kill 85.8, ugtP null kill 87.4 (no result: RecA intein inh, CCHF vOTU inh, BJeLR viability)
CCCCCn1c(=O)c2ccccc2n2c(CCl)nnc12	none (no result: RecA intein inh)
COc1ccccc1NC(=O)COC(=O)/C=C/c1cccs1	none (no result: RecA intein inh, BJeLR viability)
CCn1c(O)c(N=Nc2cccc(S(=O)(=O)N3CCOCC3)c2)c(=O)n(CC)c1=S	RecA intein inh 59.0
CC1=CC(C)(C)N(S(=O)(=O)c2ccc(C)cc2)c2cc(C)ccc21	BJeLR viability 54.9
Cc1noc(C)c1NC(=O)N(C)CC1Oc2ccc(NS(=O)(=O)c3cn(C)cn3)cc2C(=O)N(C(C)CO)CC1C (configuration not stated)	none (no result: RecA intein inh, CCHF vOTU inh, BJeLR viability)
COc1ccc(CNc2ccncc2)c(OC)c1OC	none (no result: RecA intein inh, Mtb hypoxia inh, RN4220 kill, ugtP null kill, BJeLR viability)
CC1(O)CC(c2ccc(Cl)cc2)=NN1C(=O)c1ccc([N+](=O)[O-])cc1 (configuration not stated)	RN4220 kill 98.9, ugtP null kill 97.8 (no result: RecA intein inh)
Cc1cc(-n2nnc3ccccc32)nc2ccccc12	none
Cc1ccc(N=Nc2c(C)[nH][nH]c2=O)c(C)c1	none
COc1ccc(SCC(Cc2ccccc2)N2CCC(C(C)(C)C)CCC2=O)cc1 (configuration not stated)	none (no result: RecA intein inh, CCHF vOTU inh, BJeLR viability)
CCCOC(=O)c1c(-c2ccccc2)nc(CC)c(C(=O)SCC)c1CCC	ugtP null kill 94.5 (no result: RecA intein inh, BJeLR viability)
CC(C)Oc1ccc(Cc2cnc(N)nc2N)cc1	ugtP null kill 91.4
COc1ccc(/C=C/C(=O)NCC2COc3ccccc3O2)c(OC)c1 (configuration not stated)	ugtP null kill 98.7
